The values below come from the supplement of paper PMC13380429.

The subject of the experiment is Vero E6 infected with SARS-CoV-2. Briefly: morphology score (similarity to uninfected cells); higher = more like uninfected cells. The settings on record: 24 h.
`C[C@@H](O)[C@H]1C(=O)N2C(C(=O)O)=C(S[C@@H]3CN[C@H](C(=O)N(C)C)C3)[C@H](C)[C@H]12` [meropenem] (10 µM) returned a morphology score of 0.0366.

Compound `CN1CCN(Cc2ccc(Nc3ncc(Cl)c(Nc4ccccc4S(=O)(=O)N(C)C)n3)cc2)CC1` (10 µM) gave a morphology score of -0.145.

In turn, `C[C@H](Oc1cc(-c2cnn(C3CCNCC3)c2)cnc1N)c1c(Cl)ccc(F)c1Cl` [crizotinib-(S)] (0.833333 µM) yielded a morphology score of 0.602.

`CCCC1(CCC)CCC2(CCN(CCCN(CC)CC)C2)CC1` [atiprimod] (0.833333 µM) gave a morphology score of 0.283.

For `C[N+]1(C)[C@@H]2CC[C@H]1C[C@@H](OC(=O)C(CO)c1ccccc1)C2` (stereo not given in full) [methylatropine-nitrate] (10 µM), the morphology score came to 0.131.

The compound `CN[C@H](C(=O)N[C@H](C(=O)N(C)[C@H](/C=C(\C)C(=O)O)C(C)C)C(C)(C)C)C(C)(C)c1ccccc1` [taltobulin] (10 µM) showed a morphology score of -0.171.

Take `N[C@@H](CS(=O)O)C(=O)O` [L-cysteinesulfinic-acid] (10 µM): the morphology score is -0.0506.

`CN1CCC(=C2c3ccccc3CC(=O)c3sccc32)CC1` [ketotifen] (10 µM) had a morphology score of 0.144.

The compound `CC#CC(=O)N1CC[C@@H](n2c(=O)n(-c3ccc(Oc4ccccc4)cc3)c3c(N)ncnc32)C1` (0.833333 µM) gave a morphology score of -0.0591.

As for `CC1=C(/C=C/C(C)=C/C=C/C(C)=C/C=C/C=C(C)/C=C/C=C(C)/C=C/C2=C(C)CCCC2(C)C)C(C)(C)CCC1` [beta-carotene] (10 µM), the morphology score turned out to be 0.0662.

`C[C@@H]1O[C@@H](O[C@H]2[C@H](Oc3cc(O)c4c(c3)O[C@H](c3ccc(O)cc3)CC4=O)O[C@H](CO)[C@@H](O)[C@@H]2O)[C@H](O)[C@H](O)[C@H]1O` [Naringin (Naringoside)] (10 µM) came in with a morphology score of 0.254.

`CCCCCCCCCCCCCCCCOc1nc2ccc(C)cc2c(=O)o1` [cetilistat] (10 µM) yielded a morphology score of -0.00505.

`CC[C@H](C)[C@H](N)C1=N[C@H](C(=O)N[C@@H](CC(C)C)C(=O)N[C@H](CCC(=O)O)C(=O)N[C@H](C(=O)N[C@H]2CCCCNC(=O)[C@H](CC(N)=O)NC(=O)[C@@H](CC(=O)O)NC(=O)[C@H](Cc3cnc[nH]3)NC(=O)[C@@H](Cc3ccccc3)NC(=O)[C@H]([C@@H](C)CC)NC(=O)[C@@H](CCCN)NC2=O)[C@@H](C)CC)CS1` [bacitracin] (10 µM) returned a morphology score of -0.109.

In turn, `Cn1cc(-c2ccc3ncc(Cc4ccc5ncccc5c4)n3n2)cn1` (10 µM) returned a morphology score of 0.442.

For `COc1c(C)c2c(c(O)c1C/C=C(\C)CCC(=O)O)C(=O)OC2` [mycophenolic-acid] (10 µM), the morphology score was -0.0923.

Regarding `COc1c(N2C[C@@H]3CCCN[C@@H]3C2)c(F)cc2c(=O)c(C(=O)O)cn(C3CC3)c12` [moxifloxacin] (10 µM), the morphology score came out at 0.0295.

Turning to `O=C(NCC1(N2CCN(c3ccccc3)CC2)CCOCC1)c1cccnc1Sc1ccccc1` (10 µM), the morphology score was -0.047.

Turning to `Nc1ncnc2c1nc(Br)n2[C@@H]1O[C@@H]2COP(=O)(O)O[C@H]2[C@H]1O` [8-bromo-cAMP] (10 µM), the morphology score was determined as 0.422.

The compound `CC(C(=O)O)c1ccc2c(c1)Cc1cccnc1O2` (stereo not given) [pranoprofen] (10 µM) displayed a morphology score of -0.152.

`CC(C)[N+](C)(CCOC(=O)C1c2ccccc2Oc2ccccc21)C(C)C` [propantheline] (10 µM) registered a morphology score of 0.214.

On to `C=Cc1c(C)c2cc3nc(c(CC(=O)O)c4[n-]c(cc5nc(cc1[n-]2)C(C)=C5CC)c(C)c4C(=O)O)[C@@H](CCC(=O)O)[C@@H]3C.[Cu+2]` [chlorophyllin-copper] (10 µM), for which the morphology score is -0.0712.

The compound `CCOC(=O)[C@@H](N)Cc1ccc(O)c(O)c1` [etilevodopa] (10 µM) came in with a morphology score of -0.149.

`C[C@H](NCc1ccc(OCc2ccccc2F)cc1)C(N)=O` [priralfinamide] (10 µM) displayed a morphology score of -0.175.

For the compound `CC[C@]12CCCN3CCc4c(n(c5ccccc45)C(=O)C1)[C@@H]32` [vinburnine] (10 µM), the morphology score was -0.0662.

With `Oc1nc(O)c2cn[nH]c2n1` [oxypurinol] (10 µM), the morphology score is -0.157.

For `CC(C)(C)c1ccc(S(=O)(=O)NCc2ccc(C(=O)Nc3cccnc3)cc2)cc1` (0.833333 µM), the morphology score was determined as 0.0631.

Take `O=C1NC(=O)[C@@H](c2cn3c4c(cccc24)CCC3)[C@@H]1c1c[nH]c2ccccc12` [tivantinib] (10 µM): the morphology score was -0.141.

The compound `CN[C@@H](C)C(=O)N[C@H](C(=O)N1CCC[C@H]1c1nc(C(=O)c2ccc(F)cc2)cs1)C1CCCCC1` (10 µM) showed a morphology score of 0.403.

As for `N[C@H](Cc1ccccc1)C(=O)O` [D-phenylalanine] (10 µM), the morphology score worked out at 0.0544.

The compound `COc1ccc(C(=O)c2ccccc2)c(O)c1` [oxybenzone] (10 µM) gave a morphology score of 0.131.

`CN1CCN(C(=O)C2C(C(=O)O)[C@H]3CC[C@@H]2O3)CC1` (stereo not given in full) (10 µM) returned a morphology score of 0.0648.

In the case of `Cc1cnc(CNC(=O)c2c(=O)c3ccc(N4CCCN(C)CC4)nc3n3c2sc2ccccc23)cn1` (0.833333 µM), the morphology score was 0.0323.

`CN1CCN(C(=O)c2cc3cc(Cl)ccc3[nH]2)CC1` (10 µM) had a morphology score of -0.00911.

For `COc1ccccc1C(=O)Nc1cccc(NC(=O)c2cccc(C)c2)c1` (10 µM), the morphology score came to 0.257.

`CCN(C)C(=O)Oc1cccc([C@H](C)N(C)C)c1` [rivastigmine] (10 µM) registered a morphology score of 0.136.

For `CCCCn1c(-c2ccccc2)nc(-c2ccccc2)c1CN(Cc1ccc2c(c1)OCO2)Cc1ccc2c(c1)OCO2` (10 µM), the morphology score turned out to be 0.139.

The compound `C#C[C@]1(O)CC[C@H]2[C@@H]3CCC4=CC(=O)CC[C@]4(C)[C@H]3CC[C@@]21C` [ethisterone] (10 µM) returned a morphology score of -0.0671.

On to `CC[C@H](CO)Nc1nc(Nc2cccc(-c3ccccn3)c2)c2ncn(C(C)C)c2n1` (10 µM), for which the morphology score was -0.214.

As for `CC1(C)O[C@@H]2C[C@H]3[C@@H]4CCC5=CC(=O)C=C[C@]5(C)[C@H]4[C@@H](O)C[C@]3(C)[C@]2(C(=O)CO)O1` [desonide] (10 µM), the morphology score was determined as 0.0066.

Compound `COc1cc2ncnc(Nc3ccc(F)c(Cl)c3)c2cc1NC(=O)/C=C/CN1CCCCC1` [dacomitinib] (0.833333 µM) displayed a morphology score of -0.0483.
